About 6,800 (1.8%) of roughly 370,000 compounds were called active. The entries come from a sample that favours actives as a whole. A number with no mark means an inactive call.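 Rule for the calls: active = activation above a cutoff set at the mean of all screened compounds plus 3 SD (cut at about 10% in these data); inactive = the rest.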
system: Nuclear hormone receptor DAF-12 (Heterodera glycines), GAL4 fusion; assay: H. glycines DAF-12 receptor agonists, primary screen, cell-based, luminescence, HEK293, GAL4 fusion, UAS-luciferase (AID 687014); conditions: HEK293 GAL4-hgDAF12 UAS-luciferase reporter, agonist luminescence; at 6.8 µM; active compounds read high;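 note: 0% = DMSO wells and 100% = sodium butyrate wells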

`COc1ccc2c(c1)NP(=S)(c1ccccc1)N2` (stereo not given) was tested, and the activation was 23.2% (active).
For `Cc1cc(C)c2c(c1)NP(=S)(c1ccccc1)N2` (stereo not given), the activation was 13.1% (active).
`c1ccc2sc(C3CCCNC3)nc2c1` (stereo not given) was tested, and the activation was 11.6% (active).
`O=C(N/N=C/c1c(O)n(Cc2ccccc2)c(=O)[nH]c1=O)c1ccccc1` was tested, and the activation was 16% (active).
`O=C(N/N=C/c1c(O)n(C2CC2)c(=S)[nH]c1=O)c1ccccc1` was tested, and the activation was 11.8% (active).
With `CC(C)(C)c1ccc(OC(=O)N2CCCCC2)cc1` the activation was 14.4% (active).

In order of rising activation:
1. CO[C@H]([C@H](C)/C=C/N(C)C=O)[C@@H](C)C(=O)CC[C@H](C)[C@H](O)[C@H](C)[C@H]1OC(=O)/C=C/C(C)=C/[C@H](O)[C@H](OC)C[C@@H]2C=CC[C@@H](C[C@H](OC)[C@@]3(CO3)[C@@H](OC)C[C@@H](OC)[C@@H]1C)O2  -9.43%
2. CCCC[N+]1(C)C2CC(OC(=O)C(CO)c3ccccc3)CC1C1OC12 (stereo not given)  -2.54%
3. CS(=O)(=O)N1CCC2CCNC2C1 (stereo not given)  -2.06%
4. O=c1[nH]c(=S)n(C2CC2)c(O)c1/C=N/N1CCOCC1  -1.58%
5. CCN(CC)C(=O)[C@@H]1C=C2c3cccc4[nH]c(Br)c(c34)C[C@H]2N(C)C1  -1.1%
6. COc1cc(OC)cc(C(=O)NCCN2CCC3(CC2)C(=O)NCN3c2ccccc2)c1  -1.03%
7. O=c1[nH]c(=O)n(Cc2ccccc2)c(O)c1/C=N/Nc1c(F)c(F)c(F)c(F)c1F  -0.57%
8. O=C(Nc1cccc(OC(=O)N2CCCCC2)c1)N1CCOCC1  -0.57%
9. CC[N+](CC)(CC)CCCCCCCCCC[N+](CC)(CC)CC  0.44%
10. O=c1[nH]c(=O)n(CCc2ccccc2)c(O)c1/C=N/N1CCOCC1  0.56%
11. Cc1cc(N2CCNC[C@@H]2C)ccc1N1CC[C@H](O)C1  0.8%
12. Cc1ccccc1CCC[C@@H](CC1CCCCC1)CN(C)C(=O)Oc1ccccc1  0.88%
13. Brc1ccc2c(c1)CNCc1cnnn1-2  0.9%
14. O=S(=O)(c1ccccc1)N1CCC2CCNC2C1 (stereo not given)  1.08%
15. CCC(C)NC1(c2ccccc2)CCCCC1 (stereo not given)  1.32%
16. NC(=O)Nc1cccc(C(F)(F)F)c1  1.53%
17. CN(C)CC1CCCCC1=O (stereo not given)  1.62%
18. CN1CCN(C(=O)COc2ccc(C(C)(C)C)cc2Br)CC1  1.63%
19. COP(=O)(Sc1ccccc1)C(Cc1ccccc1)NC(=O)OCc1ccccc1 (stereo not given)  1.8%
20. Clc1ccc([C@@H]2CC3CCC2N3)cn1 (stereo not given in full)  1.87%
21. COc1cc(C(c2c(O)c3ccccc3oc2=O)c2c(C)n(C)n(-c3ccccc3)c2=O)ccc1O (stereo not given)  2.01%
22. O=C(N/N=C/c1c(O)n(C2CC2)c(=S)[nH]c1=O)c1ccccc1Cl  2.67%
23. COc1ccc2c(c1)[C@@]13CCCCC1[C@@H](C2)NCC3 (stereo not given in full)  4.73%
24. c1ccc2sc(N3CCNCC3)nc2c1  5.89%

From PubChem BioAssay AID687014 (The Scripps Research Institute Molecular Screening Center, 2013)
